Results filed as inconclusive are left out. The source made the active and inactive calls. Unless noted, the call rests on the fitted dose curve; in most records, active means well fitted curve in the direction sought with a large enough effect; inconclusive means small, poorly fitted or top-dose-only effect, or another doubt; inactive means no such curve, though single readings can be large; an effect the other way counts as inactive or inconclusive.
Legend:
[1] = qHTS for Inhibitors of Plasmodium falciparum (DD2) proliferation (AID 504314);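 further: parasite DNA measured by SYBR Green fluorescence after red cell lysis; plate controls were DMSO vehicle for no effect and artemisinin wells for full effect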
Method in brief: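 Quantitative HTS growth inhibition: SYBR Green I binding to parasite DNA after 72 h drug exposure of infected erythrocytes (0.3% parasitemia, 2.5% hematocrit). Signals normalized per plate to inhibitor and vehicle wells.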

[2] = qHTS for Inhibitors of Plasmodium falciparum (7G8) proliferation (AID 504316);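 further: series mostly up to about 6.7 µM; 0% = DMSO vehicle and -100% = 0.29 µM artemisinin full kill; nearly all actives have a fitted effect of over 65% in size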
Method in brief: (§1)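 Erythrocytes infected with P. falciparum line (0.3% parasitemia, 2.5% hematocrit final) incubated with compounds 72 h at 37 °C, 5% CO2; SYBR Green lysis buffer added, fluorescence read next day. Normalized to 0.29 uM artemisinin and DMSO.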

[3] = qHTS for Inhibitors of Plasmodium falciparum (HB3) proliferation (AID 504318);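 further: 0% = DMSO vehicle and -100% = artemisinin control; nearly all actives have a fitted effect of over 60% in size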
Method in brief: as §1

[4] = qHTS for Inhibitors of Plasmodium falciparum (CP250) proliferation (AID 504320);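 further: plate controls were DMSO vehicle for no effect and 0.29 µM artemisinin control for full effect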
Method in brief: as §1

[5] = molecular target: Atrial natriuretic peptide receptor 1 (Homo sapiens) (UniProt P16066); experiment: Natriuretic polypeptide receptor (hNpr1) antagonism - Pilot CMLD screen (AID 1347052; calls by dose curve;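 further: HEK293 cells with hNpr1 stimulated by hNppA peptide at 0.1 nM; cGMP level read as GloSensor luciferase luminescence after agonist stimulation; series mostly up to about 9.2 µM; on the % scale 0 is the no-effect control and ±100 the full control effect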)
Sequence of Atrial natriuretic peptide receptor 1 (Homo sapiens) (P16066 whole entry, looked up): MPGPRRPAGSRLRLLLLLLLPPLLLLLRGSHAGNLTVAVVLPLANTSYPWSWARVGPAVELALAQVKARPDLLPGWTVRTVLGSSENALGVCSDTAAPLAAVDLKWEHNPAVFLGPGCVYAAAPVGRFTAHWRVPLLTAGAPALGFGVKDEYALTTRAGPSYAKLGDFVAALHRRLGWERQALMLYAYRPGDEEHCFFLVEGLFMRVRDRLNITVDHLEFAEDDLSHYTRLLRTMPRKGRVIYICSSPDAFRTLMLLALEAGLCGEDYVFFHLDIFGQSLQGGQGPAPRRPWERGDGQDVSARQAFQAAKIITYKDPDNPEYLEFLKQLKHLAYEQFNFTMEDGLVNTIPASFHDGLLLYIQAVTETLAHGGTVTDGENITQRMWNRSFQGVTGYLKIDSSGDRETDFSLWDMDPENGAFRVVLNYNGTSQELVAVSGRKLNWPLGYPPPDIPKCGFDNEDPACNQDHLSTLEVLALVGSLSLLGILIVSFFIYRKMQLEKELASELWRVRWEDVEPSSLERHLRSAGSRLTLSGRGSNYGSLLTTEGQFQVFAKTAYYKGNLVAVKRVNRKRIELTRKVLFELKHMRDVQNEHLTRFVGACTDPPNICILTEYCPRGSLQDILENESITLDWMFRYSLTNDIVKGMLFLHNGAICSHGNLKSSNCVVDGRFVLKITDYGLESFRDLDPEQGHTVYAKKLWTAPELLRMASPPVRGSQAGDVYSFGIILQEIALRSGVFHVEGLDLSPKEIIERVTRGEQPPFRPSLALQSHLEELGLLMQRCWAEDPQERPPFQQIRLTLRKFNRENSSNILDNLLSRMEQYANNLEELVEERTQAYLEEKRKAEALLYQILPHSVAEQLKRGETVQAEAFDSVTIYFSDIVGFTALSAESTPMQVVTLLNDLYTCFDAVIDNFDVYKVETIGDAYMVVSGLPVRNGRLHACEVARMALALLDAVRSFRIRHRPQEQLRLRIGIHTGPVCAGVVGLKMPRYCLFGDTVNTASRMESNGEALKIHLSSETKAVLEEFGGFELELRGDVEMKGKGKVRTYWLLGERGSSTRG

C=CC[C@@H]1C=C[C@@H](OC(=O)OCC)[C@@H](COC(=O)OCC)O1
inactive: Potency [1] | Potency [2] | Potency [3] | Potency [4] | Potency [5]

C#CCCOC(=O)N1C2=NC(C(=O)OC)=C(C(=O)OC)[C@@H]3N(CC=C)c4ccccc4[C@]23C[C@H]1C(=O)OC
inactive: activity, negative = inhibition [1] 5.23% [at 1.12 µM] | Potency [2] | Potency [3] | Potency [4] | Potency [5]

COc1ccc(-c2nc(-c3ccccc3)oc2NC2CCCCC2)cc1
inactive: Potency [1] | Potency [2] | Potency [3] | Potency [4] | Potency [5]

CCN(CCNC(=O)[C@H]1C=C(OC)C(=O)C[C@H](c2ccccc2)[C@@H]1C)C(C)=O
inactive: Potency [1] | Potency [2] | Potency [3] | Potency [4] | Potency [5]

COC[C@H]1O[C@@H]2O[C@@H]1[C@@H](C=Cc1ccccc1)C[C@H]2C
inactive: Potency [1] | Potency [2] | Potency [3] | Potency [4] | Potency [5]

C=CCN1C(=O)C2(CC(C)=C[C@@H](C)O2)c2c(Br)cccc21 (stereo not given in full)
inactive: Potency [1] | Potency [2] | Potency [3] | Potency [4] | Potency [5]

CCOC(=O)CN1C(=O)NC(c2ccccc2)C(C(C)=O)=C1C (stereo not given)
inactive: Potency [1] | Potency [2] | Potency [3] | Potency [4] | Potency [5]

C=CCCCN1C(=O)NC(c2ccccc2)C(C(=O)OC)=C1C (stereo not given)
inactive: Potency [1] | Potency [2] | Potency [3] | Potency [4] | Potency [5]

COC(=O)N[C@@H](c1cccc(F)c1)[C@@H](C)[N+](=O)[O-]
inactive: Potency [1] | Potency [2] | Potency [3] | Potency [4] | Potency [5]

COc1cc2c(cc1OC)[C@@H]1O[C@](c3ccsc3)(C2)OC2=C1C(=O)OC1(CCCCC1)C2
inactive: Potency [1] | Potency [2] | Potency [3] | Potency [4] | Potency [5]

CCCCC1=CC2=C(c3ccco3)C(=O)C(C)(OC(=O)c3ccc(OC)cc3)C(=O)C2=CN1Cc1ccccc1 (stereo not given)
inactive: Potency [1] | Potency [2] | Potency [3] | Potency [4] | Potency [5]

CCOC(=O)[C@@]1([C@@H](NC(=O)OC)c2cccc(C)c2)CCCC1=O
inactive: Potency [1] | Potency [2] | Potency [3] | Potency [4] | Potency [5]

CCOC(=O)CN1C(=O)NC(c2cccc(C(F)(F)F)c2)C(C(=O)OC)=C1C (stereo not given)
inactive: Potency [1] | Potency [2] | Potency [3] | Potency [4] | Potency [5]

O=C1CCCC=C1C(CCc1ccccc1)OC(=O)c1ccc(Br)cc1 (stereo not given)
inactive: Potency [1] | Potency [2] | Potency [3] | Potency [4] | Potency [5]

CC(=O)C1=C(C)N(Cc2ccccc2)C(=O)NC1c1ccco1 (stereo not given)
inactive: Potency [1] | Potency [2] | Potency [3] | Potency [4] | Potency [5]

CC(=O)OC[C@H]1O[C@H](CCON=C[C@@H](C)[C@H](OCc2ccccc2)C(C)C)C=C[C@@H]1OC(C)=O
inactive: Potency [1] | Potency [2] | Potency [3] | Potency [4] | Potency [5]

CC=COC(=O)N[C@@H](c1ccccc1)[C@]1(C(=O)OC)CCCC1=O
inactive: Potency [1] | Potency [2] | Potency [3] | Potency [4] | Potency [5]

CCN(CC)CCCN=C1NC(c2ccccc2)C(C(=O)OC)=C(C)N1CC (stereo not given)
inactive: Potency [1] | Potency [2] | Potency [3] | Potency [4] | Potency [5]

C=CCOC(=O)N[C@H](c1cccc(OC)c1)[C@H](C)C=CCC(=O)OC
inactive: Potency [1] | Potency [2] | Potency [3] | Potency [4] | Potency [5]

COC(=O)N[C@H](C[N+](=O)[O-])C(C)(C)C
inactive: Potency [1] | Potency [2] | Potency [3] | Potency [4] | Potency [5]

Cc1cccc(C)c1Nc1oc(-c2ccccc2)nc1-c1ccccc1
inactive: Potency [1] | Potency [2] | Potency [3] | Potency [4] | Potency [5]

CC(C)(C(O)c1ccc([N+](=O)[O-])cc1)[N+](=O)[O-] (stereo not given)
inactive: Potency [1] | Potency [2] | Potency [3] | Potency [4] | Potency [5]

CCOC(=O)C1=CN(CCC=C(C)C)C(=O)NC1c1ccccc1 (stereo not given)
inactive: Potency [1] | Potency [2] | Potency [3] | Potency [4] | Potency [5]

C=CCOC(=O)NC(c1ccc(F)c(F)c1)C(C(=O)CCl)C(=O)OC (stereo not given)
inactive: Potency [1] | Potency [2] | Potency [3] | Potency [4] | Potency [5]

CC(=O)OC[C@H]1O[C@@H](ON=CC[C@@H]2C=C[C@@H](OC(C)=O)[C@@H](COC(C)=O)O2)[C@@H](OC(C)=O)[C@@H](OC(C)=O)[C@@H]1OC(C)=O
inactive: Potency [1] | Potency [2] | Potency [3] | Potency [4] | Potency [5]

CC(CCC(=O)OC[C@H]1O[C@H](C#Cc2ccccc2)C=C[C@H]1Oc1ccc(C)cc1)=NO[C@@H](C)c1cn([C@H](CO)Cc2ccccc2)nn1
inactive: Potency [1] | Potency [2] | Potency [3] | Potency [4] | Potency [5]

From PubChem BioAssay (NCATS)
